Data reported in PubChem BioAssay (Tox21).
A number with no mark means an inactive call. Calls of active or inactive are those of the source. Calls come from the whole dose curve; as a rule, active = well fitted curve in the direction sought with a large enough effect in the repeat runs; inconclusive = weak or mixed curves; inactive = flat fitted curve, though single readings scatter.

Test: qHTS assay to test for compound auto fluorescence at 460 nm (blue) in HepG2 cells (AID 720687)
Settings: autofluorescence 405/460 nm, 1 h; series mostly up to 91.3 µM
From the text: U.S. Tox21 Program National Center for Advancing Translational Sciences [NCATS] NIH Chemical Genomics Center [NCGC] U.S. Environmental Protection Agency [EPA] National Institutes of Environmental Health Sciences [NIEHS] National Toxicology Program [NTP] U.S. Food and Drug Administration [FDA] Tox21 Assay Overview: Compound auto fluorescence often interferes with screening of the compound library against various biological targets and signaling pathways. Some of these compounds may have fluorophoric properties. Such properties may interfere with the assay outputs resulting in false positives and/or negatives. To decrease such complications and ensure the compound activities are relevant in terms of biological response, the Tox21 10K compound library was screened for auto fluorescence. From the fluorophores used as reporter signals in our screening assays, the auto fluorescence equivalencies of compounds against three fluorophores have been evaluated: Triamterene, Fluorescein and Rose Bengal sodium for blue, green and red fluorescence, respectively. The fluorescence intensities were measured using Excitation/Emission wavelengths at 405/460nm, 485/535nm and 540/590nm for blue, green and red labels, respectively. This assay includes the blue fluorescence data.
Tox21 Assay Protocol Summary: 2,000 HepG2 cells in 5 uL of culture medium (MEM containing 10% FBS) per well were dispensed into black wall/clear bottom 1536-well plates using a Multidrop Combi Dispenser (ThermoFisher Scientific, Waltham, MA). The assay plates were incubated overnight at 37 C to allow cell attachment to the well bottom, followed by the transfer of 23 nL compound or DMSO vehicle by a pintool work station (Kalypsys , San Diego, CA). After the assay plates were incubated for 1 hr at 37 C and 5% CO2, fluorescence intensities in the assay plates were measured by an Envision (PerkinElmer, Shelton, CT) plate reader using three labels for measuring blue, green and red fluorescence at […] 460, 535 and 590 nm respectively.
% is set by controls: 0 for no effect and ±100 for the full control effect.

| Structure (SMILES) | outcome | fluorescence, % of fluorescent control |
| --- | --- | --- |
| C=CC(C)(O)CC/C=C(\C)CC (stereo not given) | inactive |  |
| CC(=O)OC(C)c1ccccc1 (stereo not given) | inactive |  |
| CC(C)(CO)[C@@H](O)C(=O)NCCCO | inactive |  |
| COCC(=O)Nc1c(I)c(C(=O)NCC(O)CO)c(I)c(C(=O)N(C)CC(O)CO)c1I (stereo not given) |  | -0.143% [at 18.6 µM] |
| C=C[C@@H](C)CCC=C(C)C | inactive |  |
| COc1ccc(OC)c(NC(=O)CC(C)=O)c1 | inactive |  |
| CO[Si](CCCS)(OC)OC | inactive |  |
| FC(F)(F)c1ccc(Cl)cc1Cl | inactive |  |
| OCCCCCCCl | inactive |  |
| CCCCCCCCCCCCC | inactive |  |
| CN=C(NC#N)NCCSCc1csc(N=C(N)N)n1 | inactive |  |
| Cc1cccc(NC(=S)N(C)C)c1 | inactive |  |
| O=S(=O)(O)SSS(=O)(=O)O | inactive |  |
| CCC(C)(CCC(C)C)C(=O)[O-].CCC(C)(CCC(C)C)C(=O)[O-].[Zn+2] (stereo not given) | inactive |  |
| C[C@@H]1C[C@H]2[C@@H]3C[C@H](F)C4=CC(=O)C=C[C@]4(C)[C@@]3(F)[C@@H](O)C[C@]2(C)[C@@]1(O)C(=O)CO |  | -0.0249% [at 18.6 µM] |
| COc1ccc(/C=N/NC(=O)c2ccncc2)cc1OC | inactive |  |
| CCOc1ccc(NC(=O)OC(C)C)cc1OCC | inactive |  |
| C=CCOCC(CO)(COCC=C)COCC=C | inactive |  |
| CC(C)CCO | inactive |  |
| CCc1nccnc1C | inactive |  |

| Structure (SMILES) | outcome | fluorescence, % of fluorescent control |
| --- | --- | --- |
| Nc1cc(C(=O)O)ccc1Cl | inactive |  |
| CCN(CCC#N)c1ccccc1 | inactive |  |
| CCC(=O)c1ccc(O)cc1 | inactive |  |
| Cc1cccc(Nc2ccncc2S(=O)(=O)NC(=O)NC(C)C)c1 |  | -0.0073% [at 18.6 µM] |
| C=COCCOCCOC=C | inactive |  |
| C=CCOC(=O)c1ccc(C(=O)OCC=C)c(C(=O)OCC=C)c1 | inactive |  |
| NC(=O)C1(N2CCCCC2)CCN(CCCC(=O)c2ccc(F)cc2)CC1 | inactive |  |
| Oc1ccccc1Cc1ccccc1O | inactive |  |
| Cc1ncc([N+](=O)[O-])n1CC(O)CCl (stereo not given) |  | -0.0428% [at 18.6 µM] |
| C=CCOCC(O)CCl (stereo not given) | inactive |  |
| COc1cccc2sc(N)nc12 | inactive |  |
| O=C(O)c1ccccc1C(=O)Nc1ccc(S(=O)(=O)Nc2nccs2)cc1 | inactive |  |
| F[Si-2](F)(F)(F)(F)F | inactive |  |
| O=C(O)c1ccccc1C(=O)OCc1ccccc1 | inactive |  |
| CC(=O)c1ccc(OCC(=O)N2CCCCC2)cc1 | inactive |  |
| NC(Cc1c[nH]c2ccccc12)C(=O)O (stereo not given) | inactive |  |
| CC(C)C(=O)c1ccccc1 | inactive |  |
| CCC(C)N (stereo not given) | inactive |  |
| CCCCCCCC/C=C\CCCCCCCC(=O)OC[C@@H](O)[C@H]1OC[C@H](O)[C@H]1O | inactive |  |
| CCC1Nc2cc(Cl)c(S(N)(=O)=O)cc2S(=O)(=O)N1 (stereo not given) | inactive |  |
